# What was measured:
# Assay in all cases: DAPPL (digital affinity profiling via proximity ligation, sequencing); 10 mM Tris-HCl pH 7.5, 50 mM NaCl, 1 mM DTT, 4% glycerol, room temperature, 30 min; GST-TFs on glutathione beads, 16-mer random dsDNA library, 0.1% formaldehyde crosslink after washing; high values mean tight binding
# FEV = target: T1, FEV (Homo sapiens, UniProt Q99581 1-238); details: protein: recombinant; tags: N-terminal GST; dsDNA, one strand shown
# T1 sequence: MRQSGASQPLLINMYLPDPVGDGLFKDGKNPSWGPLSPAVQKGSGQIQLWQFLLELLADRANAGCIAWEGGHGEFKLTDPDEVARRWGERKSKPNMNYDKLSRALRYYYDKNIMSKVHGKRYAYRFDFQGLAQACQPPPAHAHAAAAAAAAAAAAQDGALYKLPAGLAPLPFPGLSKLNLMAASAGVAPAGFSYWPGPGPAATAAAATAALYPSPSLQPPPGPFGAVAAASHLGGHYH
# Summary of the method: (§1)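 Human transcription factors fused to GST were expressed in yeast, captured on glutathione beads, given DNA barcodes and pooled with a GST-only negative control. Pools were incubated with 200 nmole of a 16-mer random double-stranded DNA library in Tris/NaCl/DTT/glycerol buffer at room temperature for 30 min. They were then washed, crosslinked with 0.1% formaldehyde, proximity-ligated (BsaI/T4 ligase, 1 h, 37 °C), PCR-amplified and sequenced on an Illumina NextSeq500. Binding signal is each 6-mer's read frequency for a factor divided by its frequency for the GST control.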
# ETV5 = ETV5 (Homo sapiens, UniProt P41161 1-510); details: protein: recombinant; tags: N-terminal GST; dsDNA, one strand shown
# Chain of ETV5 (P41161 whole entry): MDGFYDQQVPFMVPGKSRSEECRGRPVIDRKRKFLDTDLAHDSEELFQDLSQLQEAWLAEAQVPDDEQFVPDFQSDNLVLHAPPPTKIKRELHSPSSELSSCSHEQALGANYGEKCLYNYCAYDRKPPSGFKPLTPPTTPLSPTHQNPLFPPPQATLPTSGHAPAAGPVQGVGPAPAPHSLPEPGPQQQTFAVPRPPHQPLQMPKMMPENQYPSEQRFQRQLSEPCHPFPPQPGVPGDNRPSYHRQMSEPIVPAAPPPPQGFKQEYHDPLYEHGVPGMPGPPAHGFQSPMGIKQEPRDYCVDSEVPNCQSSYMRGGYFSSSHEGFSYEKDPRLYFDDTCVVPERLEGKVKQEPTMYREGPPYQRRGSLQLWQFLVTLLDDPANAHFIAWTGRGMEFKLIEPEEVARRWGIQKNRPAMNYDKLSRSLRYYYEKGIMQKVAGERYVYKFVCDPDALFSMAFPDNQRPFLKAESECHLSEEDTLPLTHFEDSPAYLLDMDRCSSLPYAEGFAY
# Summary of the method: as §1
# HSF1 = HSF1 (Homo sapiens, UniProt Q00613 1-529); details: protein: recombinant; tags: N-terminal GST; chain copies: 3; dsDNA, one strand shown
# Chain of HSF1 (Q00613 whole entry): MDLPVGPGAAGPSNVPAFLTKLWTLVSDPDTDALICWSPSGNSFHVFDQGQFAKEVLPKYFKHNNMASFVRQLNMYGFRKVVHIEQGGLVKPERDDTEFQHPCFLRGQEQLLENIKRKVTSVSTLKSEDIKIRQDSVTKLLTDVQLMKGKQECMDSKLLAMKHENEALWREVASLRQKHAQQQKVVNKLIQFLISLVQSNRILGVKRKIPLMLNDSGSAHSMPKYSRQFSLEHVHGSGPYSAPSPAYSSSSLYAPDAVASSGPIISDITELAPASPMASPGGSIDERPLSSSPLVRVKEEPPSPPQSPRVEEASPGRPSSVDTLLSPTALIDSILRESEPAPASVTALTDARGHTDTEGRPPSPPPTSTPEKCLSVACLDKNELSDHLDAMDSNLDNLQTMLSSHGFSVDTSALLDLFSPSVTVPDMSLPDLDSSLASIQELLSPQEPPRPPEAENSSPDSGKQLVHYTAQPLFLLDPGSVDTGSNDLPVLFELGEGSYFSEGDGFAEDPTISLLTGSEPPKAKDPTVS
# Summary of the method: as §1
# SPIC = target: T2, SPIC (Homo sapiens, UniProt Q8N5J4 1-248); details: protein: recombinant; tags: N-terminal GST; dsDNA, one strand shown
# T2 sequence: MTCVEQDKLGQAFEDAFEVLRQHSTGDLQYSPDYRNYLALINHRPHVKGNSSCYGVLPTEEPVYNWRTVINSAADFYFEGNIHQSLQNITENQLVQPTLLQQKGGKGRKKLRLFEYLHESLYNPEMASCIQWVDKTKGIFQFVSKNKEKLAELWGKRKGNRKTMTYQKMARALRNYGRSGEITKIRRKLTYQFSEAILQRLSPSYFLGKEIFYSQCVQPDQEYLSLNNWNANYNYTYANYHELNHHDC
# Summary of the method: as §1
# ELF4 = ELF4 (Homo sapiens, UniProt Q99607 1-663); details: protein: recombinant; tags: N-terminal GST; dsDNA, one strand shown
# Chain of ELF4 (Q99607 whole entry): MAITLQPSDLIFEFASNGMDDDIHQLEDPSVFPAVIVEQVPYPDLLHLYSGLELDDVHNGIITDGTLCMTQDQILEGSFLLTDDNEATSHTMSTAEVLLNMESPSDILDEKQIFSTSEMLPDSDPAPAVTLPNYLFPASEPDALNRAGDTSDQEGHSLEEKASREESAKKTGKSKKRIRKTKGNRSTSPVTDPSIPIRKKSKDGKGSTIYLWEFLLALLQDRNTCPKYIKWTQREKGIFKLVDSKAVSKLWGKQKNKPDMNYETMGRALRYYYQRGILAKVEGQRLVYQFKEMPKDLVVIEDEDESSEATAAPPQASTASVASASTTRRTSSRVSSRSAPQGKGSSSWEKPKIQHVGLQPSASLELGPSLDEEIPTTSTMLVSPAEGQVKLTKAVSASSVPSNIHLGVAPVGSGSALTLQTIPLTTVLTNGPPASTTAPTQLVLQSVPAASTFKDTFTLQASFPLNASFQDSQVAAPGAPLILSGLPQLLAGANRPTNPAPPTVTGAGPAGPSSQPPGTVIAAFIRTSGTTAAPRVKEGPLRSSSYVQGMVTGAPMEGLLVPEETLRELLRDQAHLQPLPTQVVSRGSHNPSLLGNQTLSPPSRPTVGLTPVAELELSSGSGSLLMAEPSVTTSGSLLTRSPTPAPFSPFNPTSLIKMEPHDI
# Summary of the method: as §1
# ELK4 = target: T3, ELK4 (Homo sapiens, UniProt P28324-2 1-405); details: protein: recombinant; tags: N-terminal GST; dsDNA, one strand shown
# T3 sequence: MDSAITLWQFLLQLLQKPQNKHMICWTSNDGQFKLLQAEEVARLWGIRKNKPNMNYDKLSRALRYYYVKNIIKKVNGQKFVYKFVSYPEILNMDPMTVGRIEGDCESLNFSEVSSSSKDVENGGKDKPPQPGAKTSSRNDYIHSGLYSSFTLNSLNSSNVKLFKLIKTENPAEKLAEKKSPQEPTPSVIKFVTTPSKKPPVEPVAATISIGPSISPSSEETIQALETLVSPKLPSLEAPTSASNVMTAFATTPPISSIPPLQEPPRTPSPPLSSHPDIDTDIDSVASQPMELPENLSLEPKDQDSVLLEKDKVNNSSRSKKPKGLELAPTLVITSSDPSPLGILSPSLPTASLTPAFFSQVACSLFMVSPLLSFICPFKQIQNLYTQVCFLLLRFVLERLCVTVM
# Summary of the method: as §1
# ETV2 = target: T4, ETV2 (Homo sapiens, UniProt O00321 1-342); details: protein: recombinant; tags: N-terminal GST; dsDNA, one strand shown
# T4 sequence: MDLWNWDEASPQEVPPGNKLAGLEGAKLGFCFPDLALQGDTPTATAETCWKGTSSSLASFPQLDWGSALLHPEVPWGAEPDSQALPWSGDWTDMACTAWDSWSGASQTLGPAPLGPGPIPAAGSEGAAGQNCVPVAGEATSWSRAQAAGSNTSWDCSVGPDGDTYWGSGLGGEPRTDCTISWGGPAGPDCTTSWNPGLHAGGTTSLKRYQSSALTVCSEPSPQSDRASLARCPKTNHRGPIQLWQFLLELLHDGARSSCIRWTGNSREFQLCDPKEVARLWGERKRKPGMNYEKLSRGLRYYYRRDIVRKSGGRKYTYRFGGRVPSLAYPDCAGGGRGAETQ
# Summary of the method: as §1
# ELF3 = target: T5, ELF3 (Homo sapiens, UniProt P78545 1-371); details: protein: recombinant; tags: N-terminal GST; dsDNA, one strand shown
# T5 sequence: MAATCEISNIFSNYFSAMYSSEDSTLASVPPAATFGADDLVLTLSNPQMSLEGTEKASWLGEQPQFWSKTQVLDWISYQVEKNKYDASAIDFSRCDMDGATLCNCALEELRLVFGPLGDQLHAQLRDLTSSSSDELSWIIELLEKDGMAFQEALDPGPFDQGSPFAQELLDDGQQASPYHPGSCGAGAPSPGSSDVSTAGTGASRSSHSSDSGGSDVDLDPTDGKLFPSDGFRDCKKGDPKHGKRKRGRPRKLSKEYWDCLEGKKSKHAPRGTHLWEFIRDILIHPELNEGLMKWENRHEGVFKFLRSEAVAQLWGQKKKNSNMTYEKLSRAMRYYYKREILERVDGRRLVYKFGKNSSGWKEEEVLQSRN
# Summary of the method: as §1
# CRX = CRX (Homo sapiens, UniProt O43186 1-299); details: protein: recombinant; tags: N-terminal GST; dsDNA, one strand shown
# Chain of CRX (O43186 whole entry): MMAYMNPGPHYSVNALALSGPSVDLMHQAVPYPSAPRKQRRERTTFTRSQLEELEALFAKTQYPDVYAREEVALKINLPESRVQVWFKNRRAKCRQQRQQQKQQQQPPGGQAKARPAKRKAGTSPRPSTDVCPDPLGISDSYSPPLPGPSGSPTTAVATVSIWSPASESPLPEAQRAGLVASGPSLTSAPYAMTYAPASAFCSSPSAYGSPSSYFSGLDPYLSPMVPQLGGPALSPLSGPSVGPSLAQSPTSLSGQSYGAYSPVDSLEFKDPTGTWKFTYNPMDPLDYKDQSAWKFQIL
# Summary of the method: as §1
# ETV1 = ETV1 (Homo sapiens, UniProt P50549 1-477); details: protein: recombinant; tags: N-terminal GST; dsDNA, one strand shown
# Chain of ETV1 (P50549 whole entry): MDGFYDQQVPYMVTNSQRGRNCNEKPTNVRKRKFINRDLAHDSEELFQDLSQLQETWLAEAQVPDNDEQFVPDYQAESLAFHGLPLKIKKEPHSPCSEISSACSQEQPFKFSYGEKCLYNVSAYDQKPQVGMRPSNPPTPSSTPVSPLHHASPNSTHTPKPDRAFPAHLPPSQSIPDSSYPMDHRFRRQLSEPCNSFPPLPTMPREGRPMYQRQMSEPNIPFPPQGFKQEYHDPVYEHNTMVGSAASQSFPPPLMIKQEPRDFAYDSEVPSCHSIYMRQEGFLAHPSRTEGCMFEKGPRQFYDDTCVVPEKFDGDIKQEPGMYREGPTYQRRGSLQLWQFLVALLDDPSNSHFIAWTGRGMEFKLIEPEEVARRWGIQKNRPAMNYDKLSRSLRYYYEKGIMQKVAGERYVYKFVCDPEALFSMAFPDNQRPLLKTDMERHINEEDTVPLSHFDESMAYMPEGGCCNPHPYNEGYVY
# Summary of the method: as §1
sequence,measurement,setting,value
CTGCTT,binding signal,FEV,"1.8 fold enrichment (6-mer frequency, TF over GST control)"
same,binding signal,ETV5,"1.66 fold enrichment (6-mer frequency, TF over GST control)"
same,binding signal,HSF1,"1.53 fold enrichment (6-mer frequency, TF over GST control)"
same,binding signal,SPIC,"1.8 fold enrichment (6-mer frequency, TF over GST control)"
same,binding signal,ELF4,"1.68 fold enrichment (6-mer frequency, TF over GST control)"
same,binding signal,ELK4,"1.88 fold enrichment (6-mer frequency, TF over GST control)"
same,binding signal,ETV2,"1.93 fold enrichment (6-mer frequency, TF over GST control)"
same,binding signal,ELF3,"1.28 fold enrichment (6-mer frequency, TF over GST control)"
same,binding signal,CRX,"1.69 fold enrichment (6-mer frequency, TF over GST control)"
same,binding signal,ETV1,"1.73 fold enrichment (6-mer frequency, TF over GST control)"
